Test results as given in PubChem BioAssay (NCI).
Compounds without any hit were thinned out: in the full panel of roughly 79,000, 15% have a hit. Active and inactive are the calls of the source. Rule as the data show it: active = growth inhibition above about 70%; inactive = the rest.

Tests used:
[1] = NCI Yeast Anticancer Drug Screen. Data for the rad50 strain (AID 155);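 also: 0% = growth of vehicle-only cultures of the same strain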; details: S. cerevisiae rad50 strain growth inhibition, stronger effect = higher value
Method in brief: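 Relative growth inhibition (compound vs vehicle) was measured in yeast with a defined repair-gene alteration.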

[2] = NCI Yeast Anticancer Drug Screen. Data for the mec2-1 strain (AID 157); details: S. cerevisiae mec2-1 strain, stronger effect = higher value
Method in brief: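 Vehicle-treated cultures served as reference for growth inhibition of compound-exposed mec2-1 yeast.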

[3] = NCI Yeast Anticancer Drug Screen. Data for the sgs1 mgt1 strain (AID 161);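 also: 0% = growth of cultures given vehicle only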; details: S. cerevisiae sgs1 mgt1 strain, stronger effect = higher value
Method in brief: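 Mutant yeast exposed to compound; growth scored against vehicle-only wells.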

[4] = NCI Yeast Anticancer Drug Screen. Data for the cln2 rad14 strain (AID 165);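 also: 0% = growth equal to vehicle treated cultures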; details: S. cerevisiae cln2 rad14 strain, stronger effect = higher value
Method in brief: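 Each compound was tested on cln2 rad14 yeast. Inhibition of growth was calculated against vehicle-exposed controls.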

[5] = NCI Yeast Anticancer Drug Screen. Data for the bub3 strain (AID 167); details: S. cerevisiae bub3 mutant strain, stronger effect = higher value
Method in brief: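 Screening used yeast with an engineered genetic alteration affecting cell cycle control. Compound-exposed cultures were compared with vehicle cultures, and reduced growth was taken as inhibition.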

[6] = NCI Yeast Anticancer Drug Screen. Data for the mlh1 rad18 strain (AID 175); details: S. cerevisiae mlh1 rad18 strain growth inhibition, stronger effect = higher value
Method in brief: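 Vehicle-treated cultures served as the reference for growth inhibition in a yeast strain carrying DNA damage repair alterations exposed to each compound.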

[7] = at 5.0 µM (retest, dose inferred, filed as 0.5)
[8] = at 50.0 µM (retest, dose inferred, filed as 5.0)

Measured: growth inhibition

COC1(OC)CNC(C(=O)O)C1 (stereo not given)
inactive: [1]; [7] -154% | [1]; [8] -139% | [1]; at 50.0 µM 19.1% | [2]; [7] -44% | [2]; [8] -45% | [2]; at 50.0 µM 2.65% | [3]; [7] -66% | [3]; [8] -59% | [3]; at 50.0 µM 18.2% | [4]; [7] -54% | [4]; [8] -49% | [4]; at 50.0 µM 2.4% | [5]; [7] -71% | [5]; [8] -66% | [5]; at 50.0 µM 21.4% | [6]; [7] -141% | [6]; [8] -111% | [6]; at 50.0 µM 13.3%

CN(C)c1ccc(C2ON=C(c3ccccc3)N2C23CC4CC(CC(C4)C2)C3)cc1 (stereo not given)
inactive: [1]; [7] 0% | [1]; [8] 36% | [1]; at 50.0 µM -11.6% | [2]; [7] -11% | [2]; [8] 3% | [2]; at 50.0 µM -3.05% | [3]; [7] -5% | [3]; [8] 33% | [3]; at 50.0 µM -7.15% | [4]; [7] 8% | [4]; [8] 2% | [4]; at 50.0 µM 55.3% | [5]; [7] 14% | [5]; [8] 13% | [5]; at 50.0 µM -11.1% | [6]; [7] 4% | [6]; [8] 5% | [6]; at 50.0 µM -24%

Cc1ccnc(NC(c2ccccc2)c2ccc3cccnc3c2O)c1 (stereo not given)
active: [1]; [8] 95% | [1]; at 50.0 µM 98.3% | [2]; [8] 97% | [2]; at 50.0 µM 96.3% | [3]; [8] 95% | [3]; at 50.0 µM 97.7% | [4]; [8] 95% | [4]; at 50.0 µM 95.4% | [5]; [8] 96% | [5]; at 50.0 µM 98.7% | [6]; [8] 95% | [6]; at 50.0 µM 97.4%
inactive: [1]; [7] 0% | [2]; [7] -5% | [3]; [7] -3% | [4]; [7] -7% | [5]; [7] -6% | [6]; [7] 6%

COc1cccc(CC2N(S(=O)(=O)c3ccc(C)cc3)CCC23C(=O)Nc2ccccc23)c1OC (stereo not given)
active: [1]; [8] 94% | [1]; at 50.0 µM 91.8% | [2]; [8] 96% | [3]; [8] 96% | [3]; at 50.0 µM 82.2% | [4]; [8] 93% | [5]; [8] 96% | [5]; at 50.0 µM 80.7% | [6]; [8] 96% | [6]; at 50.0 µM 92.2%
inactive: [1]; [7] 10% | [2]; [7] 2% | [2]; at 50.0 µM 69.4% | [3]; [7] 10% | [4]; [7] -3% | [4]; at 50.0 µM 39% | [5]; [7] -3% | [6]; [7] 3%

C=CC(=O)NC(=O)Nc1ccc(Cl)cc1
inactive: [1]; [7] 18% | [2]; [7] 32% | [3]; [7] 27% | [4]; [7] 10% | [5]; [7] 23% | [6]; [7] 25%
active: [1]; [8] 97% | [1]; at 50.0 µM 98% | [2]; [8] 98% | [2]; at 50.0 µM 98.2% | [3]; [8] 99% | [3]; at 50.0 µM 98.9% | [4]; [8] 98% | [4]; at 50.0 µM 97.5% | [5]; [8] 97% | [5]; at 50.0 µM 98.3% | [6]; [8] 99% | [6]; at 50.0 µM 98.7%

O=C(N/N=C/c1ccccc1)c1ccc([N+](=O)[O-])cc1
inactive: [1]; [7] 16% | [1]; [8] 15% | [1]; at 50.0 µM 8.6% | [2]; [7] -3% | [2]; [8] 6% | [2]; at 50.0 µM 7.3% | [3]; [7] 22% | [3]; [8] 12% | [3]; at 50.0 µM 1.15% | [4]; [7] 12% | [4]; [8] 19% | [4]; at 50.0 µM -1.35% | [5]; [7] 17% | [5]; [8] 24% | [5]; at 50.0 µM 14.9% | [6]; [7] 15% | [6]; [8] 18% | [6]; at 50.0 µM 1.05%

CC(C)SCC1CO1 (stereo not given)
inactive: [1]; [7] -1% | [1]; [8] 1% | [1]; at 50.0 µM -19.6% | [2]; [7] -1% | [2]; [8] -4% | [2]; at 50.0 µM 3.9% | [3]; [7] -1% | [3]; [8] 1% | [3]; at 50.0 µM 18.1% | [4]; [7] 2% | [4]; [8] -11% | [4]; at 50.0 µM 47.5% | [5]; [7] 0% | [5]; [8] -9% | [5]; at 50.0 µM -6.55% | [6]; [7] -1% | [6]; [8] -5% | [6]; at 50.0 µM -3.5%

O=C(/C=C/C(=O)c1ccc(O)cc1)c1ccccc1
inactive: [1]; [7] -1% | [1]; at 50.0 µM 12.4% | [2]; [7] -1% | [2]; at 50.0 µM 26.6% | [3]; [7] -3% | [3]; at 50.0 µM 30.8% | [4]; [7] 3% | [4]; at 50.0 µM 24.6% | [5]; [7] -6% | [5]; at 50.0 µM 38.6% | [6]; [7] -1% | [6]; at 50.0 µM 24.7%
active: [1]; [8] 89% | [2]; [8] 85% | [3]; [8] 82% | [4]; [8] 90% | [5]; [8] 87% | [6]; [8] 94%

CCCCCCCCCCCCCCCCNC(=S)N/C=C(/C#N)C(=O)OC
active: [1]; [7] 78% | [1]; [8] 99% | [1]; at 50.0 µM 99% | [2]; [7] 89% | [2]; [8] 99% | [2]; at 50.0 µM 99.2% | [3]; [8] 99% | [3]; at 50.0 µM 99.2% | [4]; [8] 98% | [4]; at 50.0 µM 98.8% | [5]; [7] 99% | [5]; [8] 99% | [5]; at 50.0 µM 99.4% | [6]; [8] 99% | [6]; at 50.0 µM 99.2%
inactive: [3]; [7] 39% | [4]; [7] 67% | [6]; [7] 57%

O=C1OCc2cccc3cccc1c23
inactive: [1]; [7] 7% | [2]; [7] 9% | [2]; [8] 43% | [2]; at 50.0 µM 38.6% | [3]; [7] 4% | [3]; [8] 29% | [4]; [7] 8% | [4]; [8] 38% | [4]; at 50.0 µM 36.5% | [5]; [7] 11% | [5]; [8] 69% | [5]; at 50.0 µM 27.8% | [6]; [7] 5% | [6]; [8] 36% | [6]; at 50.0 µM 62%
active: [1]; [8] 84% | [1]; at 50.0 µM 88.5% | [3]; at 50.0 µM 70.3%
